PubChem BioAssay (NCATS)
Results filed as inconclusive are left out. A call without a number means that no potency is given here. Activity calls are given as the source filed them. The call rests on the fitted dose curve; in most records, active means well fitted curve in the direction sought with a large enough effect; inconclusive means small, poorly fitted or top-dose-only effect, or another doubt; inactive means no such curve, though single readings can be large; an effect the other way counts as inactive or inconclusive.

Legend:
[1] = qHTS of pediatric cancer cell lines to identify multiple opportunities for drug repurposing: Confirmatory screen for Saos-2 cells (AID 1347127); further: nearly all actives have a fitted effect of over 60% in size; further: potency means the concentration at half of the fitted maximal effect
Outline: (§1)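 Cells (500-1,000/well) in growth media were settled 5 h at 37 degrees C, then given compounds for 48 h. Viability was read as CellTiter-Glo luminescence. Primary runs used MIPE at 11 points (0.78 nM-46 µM) and NPC at 8 points (0.59 nM-46 µM); follow-ups used 11 points.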

[2] = qHTS of pediatric cancer cell lines to identify multiple opportunities for drug repurposing: Confirmatory screen for OHS-50 cells (AID 1347128);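 further: compound exposure lasted 48 h at 37 degrees C; nearly all actives have a fitted effect of over 55% in size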; further: potency means the concentration at half of the fitted maximal effect
Outline: as §1

[3] = qHTS of pediatric cancer cell lines to identify multiple opportunities for drug repurposing: Confirmatory screen for SK-N-SH cells (AID 1347129);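 further: cells exposed to compound for 48 h before viability read; nearly all actives have a fitted effect of over 60% in size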; further: potency means the concentration at half of the fitted maximal effect
Outline: as §1

[4] = tested on: Zika virus NS2B-NS3 protease; assay: Primary screen GU AMC qHTS for Zika virus inhibitors (AID 1347154); further: nearly all actives have a fitted effect of over 70% in size; further: potency means the concentration at half of the fitted maximal effect
Outline: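 Unlinked Zika NS2B hydrophilic domain/NS3 protease domain noncovalent complex (25 nM final) in 10 mM Tris-HCl pH 8.0, 0.01% Tween 20, with AMC peptide substrate. Fluorescence (ex 340, em 450 nm) change over 15 min, room temperature; percent inhibition fitted to 4-parameter Hill equation.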

[5] = tested on: Zika virus NS2B-NS3 protease (unlinked complex); assay: Primary screen GU Rhodamine qHTS for Zika virus inhibitors: Unlinked NS2B-NS3 protease assay (AID 1347159); further: nearly all actives have a fitted effect of over 60% in size; further: potency means the concentration at half of the fitted maximal effect
Outline: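 Compounds, tested up to 114 microM, were incubated for 15 minutes with 25 nM unlinked NS2B-NS3 protease at pH 8.0. Cleavage of 1.5 microM Rhodamine110 substrate was then followed by fluorescence for 15 minutes.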

[6] = tested on: Zika virus NS2B-NS3 protease (linked construct); assay: Primary screen NINDS Rhodamine qHTS for Zika virus inhibitors (AID 1347160); further: nearly all actives have a fitted effect of over 55% in size; further: potency means the concentration at half of the fitted maximal effect
Outline: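 Percent inhibition, normalized to uninhibited and enzyme-free controls, is fitted to a 4-parameter Hill equation. Fluorescence change comes from a 15-min cleavage of 1.5 microM bis-peptide Rhodamine110 substrate by 25 nM linked NS2B-NS3 at room temperature.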

Furin (Homo sapiens) = Furin (Homo sapiens) (UniProt P09958); assay: Furin counterscreen qHTS for Zika virus inhibitors (AID 1347149); further: potency means the concentration at half of the fitted maximal effect; nearly all actives have a fitted effect of over 70% in size
Outline: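 Fluorogenic cleavage of BOC-RVRR-AMC (2 microM final, Km ~15 µM) was monitored (ex 340, em 450 nm) at 37C after 15 min RT preincubation of 5 nM furin with compounds in HEPES pH 7.0 buffer with CaCl2 and Triton X-100. Percent inhibition was fitted to a 4-parameter Hill curve.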

[7] = Vero cells viability qHTS for Zika virus inhibitors (AID 1347167)
Outline: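 Counter-screen for cytotoxicity of hits from NS2B-NS3 protease qHTS. Overnight-attached cells (2.5 x 10^5 cells/mL, DMEM/4% FBS) were dosed in titration, incubated 24 to 48 hours, then assayed by CellTiter Glo.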

[8] = qHTS to identify inhibitors of the type 1 interferon - major histocompatibility complex class I in skeletal muscle: primary screen against the NCATS Pharmaceutical Collection (AID 1347407);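 further: luminescence of HiBiT knocked into endogenous HLA-B as interferon-induced MHC class I level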
Outline: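 Cells were seeded with 4 ng/ml IFN-beta, incubated 1 h, then dosed with compounds over eight 1:5 steps up to 46 uM final. After 24 h at 37 C, HiBiT lytic reagent was added and luminescence read after 10 min lysis in the dark.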

[9] = Tertiary RLuc qRT-PCR qHTS assay for Zika virus inhibitors (AID 1347169); further: potency means the concentration at half of the fitted maximal effect; nearly all actives have a fitted effect of over 55% in size
Outline: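 Orthogonal cell-based infection assay using recombinant ZIKV-RLuc (Cambodian) in Vero cells; compound added prior to virus at MOI 1-2. Incubation lasts 48-72 hrs at 37 degrees C before live-cell Renilla substrate is added and luminescence measured.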

Sequence of Furin (Homo sapiens) (P09958 whole entry, looked up): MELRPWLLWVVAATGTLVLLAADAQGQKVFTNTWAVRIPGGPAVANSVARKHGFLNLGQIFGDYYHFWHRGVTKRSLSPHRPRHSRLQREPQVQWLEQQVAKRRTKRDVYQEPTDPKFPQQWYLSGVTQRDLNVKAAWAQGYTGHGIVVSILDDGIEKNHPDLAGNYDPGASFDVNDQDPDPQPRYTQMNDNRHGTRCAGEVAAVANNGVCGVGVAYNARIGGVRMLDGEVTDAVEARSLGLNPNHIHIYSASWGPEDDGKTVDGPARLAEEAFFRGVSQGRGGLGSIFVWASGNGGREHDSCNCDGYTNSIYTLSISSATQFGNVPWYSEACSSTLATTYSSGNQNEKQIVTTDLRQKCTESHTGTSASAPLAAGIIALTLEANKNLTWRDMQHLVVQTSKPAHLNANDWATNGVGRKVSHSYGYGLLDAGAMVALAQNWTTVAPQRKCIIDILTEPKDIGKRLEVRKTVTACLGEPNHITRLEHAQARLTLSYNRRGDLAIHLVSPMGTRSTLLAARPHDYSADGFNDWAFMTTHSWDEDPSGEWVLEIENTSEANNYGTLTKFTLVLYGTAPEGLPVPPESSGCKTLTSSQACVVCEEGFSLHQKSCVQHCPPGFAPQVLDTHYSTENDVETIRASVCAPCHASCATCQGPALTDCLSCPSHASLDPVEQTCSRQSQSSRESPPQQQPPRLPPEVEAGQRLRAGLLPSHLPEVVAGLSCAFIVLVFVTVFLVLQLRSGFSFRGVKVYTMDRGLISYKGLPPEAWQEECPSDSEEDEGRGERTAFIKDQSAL

Structure (SMILES)	Potency [1]	Potency [2]	Potency [3]	Potency [4]	Potency [5]	Potency [6]	Potency (Furin (Homo sapiens))	Potency [7]	outcome [8]	Potency [9]
CNC(=O)c1ccc(N2C(=S)N(c3cnc(C#N)c(C(F)(F)F)c3)C(=O)C23CCC3)cc1F	inactive	inactive	inactive	inactive	inactive	inactive				
CC(=O)Nc1nc(C)c(-c2ccc(Cl)c(S(=O)(=O)NCCO)c2)s1	16.5 µM (active)	11.7 µM (active)		inactive	inactive	inactive				
CCn1cc(-c2ccnc3[nH]c(-c4cccc(CN(C)C)c4)cc23)c(-c2ccc(NC(=O)N(C)C)cc2)n1	16.5 µM (active)		2.96 µM (active)		inactive	inactive	21.5 µM (active)	inactive		
COc1cc2nccc(Oc3ccc(NC(=O)C4(C(=O)Nc5ccc(F)cc5)CC4)cc3)c2cc1OC	18.5 µM (active)	20.8 µM (active)		inactive	inactive	inactive				
CN(C)Cc1c(C(=O)NCCOc2ccc(C(=O)NO)cc2)oc2ccccc12	1.47 µM (active)	1.65 µM (active)	3.72 µM (active)	inactive	inactive	inactive				
CC1(C)CCC(c2ccc(Cl)cc2)=C(CN2CCN(c3ccc(C(=O)NS(=O)(=O)c4ccc(N[C@H](CCN5CCOCC5)CSc5ccccc5)c(S(=O)(=O)C(F)(F)F)c4)cc3)CC2)C1	inactive	inactive			2.24 µM (active)					
Cc1nc2ccc(CN(C)c3ccc(C(=O)N[C@@H](CCC(=O)O)C(=O)O)s3)cc2c(=O)[nH]1	inactive	inactive	inactive	inactive					inactive	
CCn1nnc2c(N3CCOCC3)nc(-c3ccc(NC(=O)Nc4ccc(C(=O)N5CCN(C)CC5)cc4)cc3)nc21	0.657 µM (active)	1.17 µM (active)	5.9 µM (active)		inactive	inactive				
CC[C@@]1(O)C(=O)OCc2c1cc1n(c2=O)Cc2cc3cc(O)ccc3nc2-1	0.0465 µM (active)	0.0928 µM (active)	1.87 µM (active)			20 µM (active)				
Cc1ccc(NC(=O)C2(c3ccc4c(c3)OC(F)(F)O4)CC2)nc1-c1cccc(C(=O)O)c1	inactive		inactive	inactive	17.8 µM (active)					
CC(C)c1nn(-c2c(Cl)cccc2Cl)c2nc(Cc3ccc(OCCO)cc3)[nH]c(=O)c12	0.0827 µM (active)	0.104 µM (active)	0.118 µM (active)	inactive	inactive	inactive				
Cc1cc(Nc2cc(N3CCN(C)CC3)nc(Sc3ccc(NC(=O)C4CC4)cc3)n2)n[nH]1	16.5 µM (active)	9.27 µM (active)	11.8 µM (active)	inactive	inactive	inactive				
CN(C)CCCN=c1c2ccccc2n(C)c2[nH]c(=O)n(C)c(=O)c12	inactive		inactive	inactive						
Nc1ccccc1NC(=O)c1ccc(CNC(=O)OCc2cccnc2)cc1	2.14 µM (active)	10.7 µM (active)		inactive	inactive	inactive				
C[C@@H](Oc1cc(-c2cnn(C3CCNCC3)c2)cnc1N)c1c(Cl)ccc(F)c1Cl	13.1 µM (active)	14.7 µM (active)	7.43 µM (active)	inactive	inactive	inactive				
OCCCNc1cc(-c2ccnc(Nc3cccc(Cl)c3)n2)ccn1	0.261 µM (active)	0.329 µM (active)	0.148 µM (active)	inactive	inactive	inactive				
CC1(C)O[C@@H]2C[C@@H]3[C@H]4C[C@@H](F)C5=CC(=O)C=C[C@]5(C)[C@@]4(F)[C@@H](O)C[C@]3(C)[C@]2(C(=O)CO)O1	0.117 µM (active)	0.0827 µM (active)		inactive						
Cn1c2ccccc2c2c3c(c4c5ccccc5n(CCC#N)c4c21)CNC3=O	9.27 µM (active)	11.7 µM (active)	14.8 µM (active)	inactive		inactive				
COC(=O)Nc1nc2ccc(C(=O)c3ccc(F)cc3)cc2[nH]1	1.85 µM (active)	2.61 µM (active)	inactive	inactive	inactive	inactive				
COc1ccc(-c2cc3c(C)nc(N)nc3n(C3CCC(OCCO)CC3)c2=O)cn1 (configuration not stated)	inactive	inactive	inactive	inactive	inactive	inactive				
CCOc1cc2ncc(C#N)c(Nc3ccc(F)c(Cl)c3)c2cc1NC(=O)C=CCN(C)C	0.104 µM (active)	0.147 µM (active)		inactive						
COc1cc2c(Oc3ccc(-c4cnc(Nc5ccc(F)cc5)n(C)c4=O)cc3F)ccnc2cc1OCCCN1CCOCC1	7.37 µM (active)	3.69 µM (active)	3.32 µM (active)	24.1 µM (active)	inactive	inactive				
CCc1c2c(nc3ccc(O)cc13)-c1cc3c(c(=O)n1C2)COC(=O)[C@]3(O)CC	inactive	inactive	3.32 µM (active)	inactive	inactive	10 µM (active)				0.0658 µM (active)
